# Assay results reported in the supplement of paper PMC4954754.
# ± gives the uncertainty stated by the source.
# Test system: HEK293T-Rex ERSE-FLuc
# Test: ERSE-FLuc reporter activation, triplicate confirmation, relative to 500 nM thapsigargin (% of thapsigargin); higher = stronger ATF6/ERSE reporter activation
# Conditions: 6.8 µM; 18 h; screen: confirmation
# Experimental: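 HEK293T-Rex cells stably expressing the ERSE-firefly luciferase (BiP promoter, ATF6-preferring) or XBP1-splicing Renilla luciferase (IRE1/XBP1s) reporter, 1536-well plates, compound at 6.8 µM for 18 hr at 37 °C; luminescence read […] and expressed as % activation = 100*(compound - median DMSO)/(median 500 nM thapsigargin - median DMSO). Primary screen was single-pass; confirmation screen in triplicate (mean ± SD).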
row,Structure (SMILES),ERSE-FLuc reporter activation
1,CC(=O)Oc1ccc(C(=O)OCc2ccc(Cl)cc2)cc1OC(C)=O,35.9 ± 4.4
2,CN(C)c1ccc(-c2nc3ccc(N)cc3[nH]2)cc1,32.7 ± 4.4
3,O=c1cc(-c2ccc(O)c(O)c2)oc2ccccc12,42.2 ± 12
4,N#C/C(=C/c1ccc(O)c(O)c1)c1nc2ccccc2s1,51.2 ± 8.1
5,CCc1nc2sc(C(=O)c3ccccc3)c(N)c2cc1C,26.2 ± 2.5
6,Cc1ccc(C(=O)Nc2sc3c(c2C#N)CCC3)cc1,27.4 ± 2.7
7,O=C(CCc1ccccc1)Nc1ccc(Cl)cn1,27.8 ± 4.6
8,O=C(N/N=C/c1cccc(O)c1O)c1ccccc1I,25.6 ± 5.4
9,Cc1ccc(O)c(NC(=O)c2cc(-c3ccc(O)cc3)on2)c1,54.1 ± 9
10,Oc1ccc(-c2cnc3c(Nc4ccc5[nH]ccc5c4)nccn23)cc1,35.7 ± 5.6
11,COc1ccc(/C=C2\SC(=O)NC2=Nc2ccc(C)cc2)c(OC)c1,26.8 ± 1.3
12,Cn1cccc1/C=C1/SC(=Nc2ccccc2)NC1=O,37.4 ± 1.9
13,O=C1N/C(=C/c2ccc(O)cc2)C(=O)N1c1cccc(Cl)c1,68.2 ± 5.7
14,Cc1ccc(O)c(NC(=O)c2cc(-c3cccnc3)on2)c1,70 ± 3.2
15,COc1ccccc1-c1cnnc(N/N=C/c2c[nH]c3ccccc23)n1,37.9 ± 9.7
16,CC1(C)Cc2ccccc2/C(=C/C(=O)C(=O)N/N=C/c2ccc(O)c(O)c2)N1,30.1 ± 8.7
17,O=C(Nc1nc2c(s1)CCCC2)c1cccc2ccccc12,33.8 ± 2.4
18,COc1ccc(N(C(=O)c2ccccc2)S(=O)(=O)c2cc(OC)ccc2OC)cc1,103 ± 9.2
19,O=C(Nc1ccc2nc(NC(=O)C3CCCCC3)sc2c1)C1CCCCC1,26.5 ± 4.1
20,CCc1ccc(NC(=O)/C=C/c2ccco2)cc1,29.1 ± 4

row,Structure (SMILES),ERSE-FLuc reporter activation
1,COc1cccc(C(=O)Nc2sc3c(c2C#N)CC(C)CC3)c1 (stereo not given),28 ± 5.5
2,Cc1cc(C)c2nc3sc(C(=O)N4CCCCC4)c(N)c3cc2c1,32.5 ± 8
3,O=C(/C=C/c1ccccc1)Nc1ccc(Br)cn1,27.6 ± 6.8
4,Nc1nc(Nc2ccccc2)cc(-c2ccccc2)n1,33.8 ± 3.9
5,Cc1ccc(/C=N/NC(=O)c2cccc(F)c2)cc1,27.1 ± 7.8
6,O=C(N/N=C\c1ccccc1[N+](=O)[O-])c1[nH]nc2c1CCc1ccccc1-2,31.4 ± 3
7,CS(=O)(=O)c1ncc(Cl)c(C(=O)C(C#N)c2nc3ccccc3s2)n1 (stereo not given),42.3 ± 12
8,Oc1cccc(Nc2nc(-c3ccc(O)c(O)c3)cs2)c1,26.1 ± 6.7
9,O=C(c1ccccc1)c1c(O)ccc2c(C(=O)c3ccccc3)c(O)ccc12,39.3 ± 7.9
10,N#C/C(=C\c1ccc(O)c(O)c1)c1nc2ccccc2[nH]1,34.3 ± 1.3
11,Oc1ccc(-c2csc(-c3ccccc3)n2)cc1O,61.5 ± 5.1
12,O=C(CC(=O)Nc1ccc2nc3n(c(=O)c2c1)CCCCC3)NCc1ccco1,28 ± 11
13,Nc1ccccc1NC(=O)c1ccc(C(=O)Nc2ccccc2N)cc1,25.1 ± 3.8
14,COc1ccc(CCNC(=O)c2cccc(-c3ccc(N4CCOCC4)nc3)c2)cc1,48.7 ± 4.2
15,N#Cc1c(NC(=O)c2ccc3ncsc3c2)sc2c1CCC2,32.1 ± 2.5
16,Oc1ccc(-c2cn3ccccc3n2)cc1O,40 ± 5.6
17,Cc1nc(-c2ccc(C(=O)Nc3ccc(O)cc3)cc2)cs1,31.8 ± 7.4
18,Cc1ccc(O)c(NC(=O)CN(C)S(=O)(=O)c2ccc(Cl)cc2)c1,29.8 ± 0.59
19,O=C(N/N=C/c1ccc(O)c(O)c1)c1ccc(Br)cc1,31.2 ± 2.8
20,CCOc1ccc(/C=C(\C#N)c2[nH]nc(N)c2C#N)cc1OCC,26.7 ± 5.5
